# “And” between values parts separate entries of the source, which are not always exact repeats. Identical values can stand only once. Inconclusive results are not listed. Some compounds were tested as several samples or in several runs, with calls that do not always agree. The source made the active and inactive calls. The calls were made as follows, unless noted: active = hit-call score of the fitted dose curve at least 0.9, where 1 is the maximum; inactive = score below 0.9.
# What was measured:
# [1] = CCTE_Shafer_MEA_dev_network_spike_duration_std: CCTE's Neural Network Formation Assay for Standard Deviation of Network Spike Duration, Shafer Lab (AID 2284052);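 also: hits are decreases in network spike duration SD versus DMSO vehicle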
# Method in brief: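 Network spike duration variability was collapsed across recordings on days 5, 7, 9 and 12 by trapezoidal area-under-curve and fitted downward against DMSO. Cultures were rat cortical neurons on PEI-coated MEA plates, dosed continuously from plating, refed with compound DIV 5/9.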
# [2] = CCTE_Shafer_MEA_dev_per_network_spike_spike_number_mean: CCTE's Neural Network Formation Assay for Mean Number of Spikes in a Network Spike, Shafer Lab (AID 2284053)
# Method in brief: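 Mean spike count within each network spike, taken in a 0.05 s window at its peak, was recorded on days 5, 7, 9 and 12 and integrated as trapezoidal area under the curve. Rat cortical cultures on MEA plates received continuous compound from day 0, refreshed at medium changes on DIV 5 and 9.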
# [3] = CCTE_Shafer_MEA_dev_per_network_spike_spike_percent: CCTE's Neural Network Formation Assay for Percent of Spikes in a Network Spike, Shafer Lab (AID 2284054)
# Method in brief: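 Developing networks of rat cortical neurons are dosed at day 0 and recorded extracellularly four times up to day 12. The endpoint is the area under the curve of percent spikes in network spikes, fitted in the negative direction relative to DMSO.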
# [4] = UKN5_HCS_SBAD2_cell_viability: Viability Assessment in the University of Konstanz (UKN) Leist Lab Neurite Outgrowth Assay in human iPSC-derived immature Dorsal Root Ganglia Neurons (UKN5) (AID 2284056)
# Experimental: UKN5_HCS_SBAD2 is a cell-based, multiplexed-readout assay screening for neurite outgrowth and cell viability that uses SBAD2 (peripheral neurons differentiated from iPSC), a human peripheral nervous system cell line, with measurements taken at […] after chemical dosing in a microplate: 96-well plate. UKN5, also referred to as PeriTox, is an assay that uses human iPSC line SBAD2 as a model of peripheral neurons. Following 24 hr chemical exposures in multi-well plates, neurite area is evaluated as a marker of neurite outgrowth using high-content imaging of cells stained with calcein-AM. Cell viability is assessed using stain Hoechst H-33342.UKN5_HCS_SBAD2_cell_viability is an assay component measured from the UKN5_HCS_SBAD2 assay. It is designed to make measurements of enzyme activity, a form of viability reporter, as detected with Fluorescence intensity signals by HCS Fluorescent Imaging.The assay endpoint UKN5_HCS_SBAD2_cell_viability was analyzed with bidirectional fitting relative to DMSO as the negative control and baseline of activity. Using a type of viability reporter, gain or loss-of-signal activity can be used to understand viability effects. To generalize the intended target to other relatable targets, this assay endpoint is annotated to the cell cycle intended target family, where the subfamily is viability. […]
# [5] = CCTE_Shafer_MEA_acute_AB: CCTE's Alamar Blue Assay for Cytotoxicity in the Neural Acute Assay, Shafer Lab (AID 2284069; active = hit-call score of the fitted dose curve at least 0.9, where 1 is the maximum;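 also: active compounds lower the viability signal compared with DMSO wells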)
# Method in brief: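 Resazurin reduction (CellTiter Blue, 1:6 in fresh medium) read at ex 544/em 590 nm marks viability loss relative to DMSO. Cells: primary rat cortical neuron networks on microelectrode arrays, treated after baseline recording at 13 or 15 days in vitro.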
# [6] = UKN5_HCS_SBAD2_neurite_outgrowth: University of Konstanz (UKN) Leist Lab Neurite Outgrowth Assay in human iPSC-derived immature Dorsal Root Ganglia Neurons (UKN5) (AID 2284070); conditions: actives raise or lower the signal
# Method in brief: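 Neurite outgrowth is quantified as calcein-AM-labelled neurite area in human iPSC-derived peripheral neurons treated for 24 h, starting 1 h after plating in medium with CHIR99021 (1.5 uM), SU5402 (5 uM) and DAPT (5 uM).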
# [7] = CCTE_Shafer_MEA_dev_AB: CCTE's Alamar Blue Assay for Cytotoxicity in the Neural Network Formation Assay, Shafer Lab (AID 2284083; active = hit-call score of the fitted dose curve at least 0.9, where 1 is the maximum;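 also: resazurin reduction fluorescence as viability of cultured neurons; twelve days of exposure from plating with re-dosing on DIV 5 and 9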)
# Method in brief: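 Resazurin fluorescence, relative to DMSO, gauges viability after twelve days of exposure that began at plating of rat cortical neurons (1.5 x 10^5 cells/well, 48-well MEA); treatment renewed with full medium exchange on DIV 5 and 9.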
# [8] = CCTE_Shafer_MEA_acute_LDH: CCTE's Lactate Dehydrogenase Assay for Cytotoxicity in the Neural Acute Assay, Shafer Lab (AID 2284086; active = hit-call score of the fitted dose curve at least 0.9, where 1 is the maximum;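 also: active means LDH release rises above DMSO vehicle level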)
# Method in brief: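 Cytotoxicity readout: spectrophotometric LDH activity in supernatant of rat primary cortical neurons, post-plating day 13 or 15, sampled after 40 min compound exposure; signal gain relative to DMSO baseline.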
# [9] = CCTE_Shafer_MEA_dev_mutual_information_norm: CCTE's Neural Network Formation Assay for Mutual Information Normalization, Shafer Lab (AID 2284091);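 as to AC50: mutual information between electrodes summarised as area under curve across four recording days; potency is for a decrease in mutual information relative to DMSO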
# Method in brief: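 Exposure of primary rat cortical neurons began at plating and ran to DIV 12, with full media and treatment renewal after DIV 5 and 9 recordings. Mutual information AUC (DIV 5–12) was analysed for loss versus DMSO.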
# DIO3 (gene 1735) = assay: CCTE_GLTED_hDIO3: CCTE's human Deiodinase 3 (DIO3) Inhibition Assay, Great Lakes Toxicology and Ecology Division (GLTED) Lab (AID 2284055; active = hit-call score of the fitted dose curve at least 0.9, where 1 is the maximum;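 also: potency is for inhibition seen as loss of released iodide signal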)
# Experimental: CCTE_GLTED_hDIO3 is a cell-free, single-readout assay designed to test the inhibitory activity of chemicals toward human iodothyronine Deiodinase type 3 (DIO3) enzyme. Enzyme is incubated in presence of test chemical for 3 hours during which uninhibited enzyme liberates free iodide from substrate. Free iodide is measured in a second step using the Sandell-Kolthoff method.CCTE_GLTED_hDIO3 is the assay component measured from the CCTE_GLTED_hDIO3 assay. It is designed to make measurements of enzyme activity, a form of enzyme reporter, as detected with absorbance signals by spectrophotometry.Data from the assay component CCTE_GLTED_hDIO3 was analyzed into 1 assay endpoint. This assay endpoint, CCTE_GLTED_hDIO3, was analyzed in the positive analysis fitting direction relative to DMSO as the negative control and baseline of activity. Using a type of enzyme reporter, loss-of-signal activity can be used to understand changes in the enzymatic activity as they relate to the gene DIO3. Furthermore, this assay endpoint can be referred to as a primary readout, because the performed assay has only produced 1 assay endpoint. To generalize the intended target to other relatable targets, this assay endpoint is annotated to the 'deiodinase' intended target family, where the subfamily is 'deiodinase Type 3'.
# […] assay, developed at Great Lakes Toxicology and Ecology Division (GLTED) within the EPA's Center for Computational Toxicology and Exposure (CCTE), is designed to test the chemicals' ability to inhibit DIO3. Assay uses human deiodinase type 3 (DIO3) enzyme produced with adenovirus expression system. Assay is based on iodide release measured by the Sandell-Kolthoff method and is run in 96-well plate format with assay plates run in triplicate (n=3). The method used for the deiodinase assay was largely based on Renko et al. (2012, 2015). These works describe the utilization of the SK reaction to measure deiodinase-liberated iodide in a 96-well-plate format. The SK reaction is based on the reduction of the yellow-colored cerium IV to the non-colored cerium III by arsenic, with the rate of this reaction increased in the presence of iodide in a concentration-dependent manner (Sandell and Kolthoff, 1937). Iodinated test chemicals can interfere as competitive inhibitors, or if the stock chemical has contaminating free-iodide present. Other chemicals, e.g.: nitrite, iron, and thiocyanate can interfere with the Sandell-Kolthoff reaction (see Sandell and Kolthoff, 1937).
structure (smiles),measurement,setting,value
COP(=S)(OC)SCn1nnc2ccccc2c1=O,outcome,[1],inactive
same,AC50,[2],24.9 µM (active)
same,AC50,[3],4.18 µM (active)
same,AC50,[4],47.2 µM (active)
same,outcome,[5],inactive
same,AC50,[6],35.1 µM (active)
same,AC50,[7],26.2 µM (active)
same,outcome,[8],inactive
same,AC50,[9],0.00499 µM (active)
CCOP(=O)(OCC)Oc1nc(Cl)c(Cl)cc1Cl,AC50,[1],2.98 µM (active)
same,outcome,[1],inactive
same,AC50,[2],3.09 µM (active) and 15 µM (active)
same,outcome,[2],inactive
same,AC50,[3],7.07 µM (active)
same,outcome,[3],inactive
same,AC50,[4],18.3 µM (active)
same,outcome,[5],inactive
same,AC50,[6],14.6 µM (active)
same,AC50,[7],9.43 µM (active) and 334 nM (active)
same,outcome,[7],inactive
same,outcome,[8],inactive
same,AC50,[9],872 nM (active) and 2.17 µM (active)
same,outcome,[9],inactive
O=C(Nc1ccccc1-c1ccc(Cl)cc1)c1cccnc1Cl,AC50,[1],1.14 µM (active)
same,outcome,[1],inactive
same,AC50,[2],1.13 µM (active)
same,outcome,[2],inactive
same,outcome,[3],inactive
same,AC50,[7],77.7 µM (active)
same,outcome,[7],inactive
same,outcome,[8],inactive
same,AC50,[9],18.3 µM (active)
same,outcome,[9],inactive
CCN(CC)c1nc(C)cc(OP(=S)(OC)OC)n1,outcome,[1],inactive
same,AC50,[2],29.5 µM (active)
same,AC50,[3],28 µM (active)
same,AC50,DIO3 (gene 1735),25.3 µM (active)
same,AC50,[7],50 µM (active)
same,AC50,[9],21.8 µM (active)
O=C1C2CC=CCC2C(=O)N1SC(Cl)(Cl)Cl (configuration not stated),outcome,[1],inactive
same,AC50,[2],9.85 µM (active)
same,outcome,[2],inactive
same,AC50,[3],15.6 µM (active)
same,outcome,[3],inactive
same,AC50,[7],16.1 µM (active) and 14.7 µM (active)
same,outcome,[9],inactive
CCSC(=O)N1CCCCCC1,outcome,[1],inactive
same,outcome,[2],inactive
same,outcome,[3],inactive
same,outcome,[7],inactive
same,outcome,[9],inactive
CC(C)=CC1C(C(=O)OCc2coc(Cc3ccccc3)c2)C1(C)C (configuration not stated),outcome,[1],inactive
same,outcome,[2],inactive
same,outcome,[3],inactive
same,AC50,DIO3 (gene 1735),40.5 µM (active)
same,outcome,[5],inactive
same,outcome,[7],inactive
same,outcome,[8],inactive
same,outcome,[9],inactive
CC1(C)C(C=C(Cl)Cl)C1C(=O)OC(C#N)c1cccc(Oc2ccccc2)c1 (configuration not stated),AC50,[1],2.2 µM (active)
same,outcome,[1],inactive
same,AC50,[2],6.97 µM (active)
same,outcome,[2],inactive
same,AC50,[3],8.41 µM (active)
same,outcome,[3],inactive
same,outcome,[5],inactive
same,outcome,[7],inactive
same,outcome,[8],inactive
same,AC50,[9],1.43 µM (active)
same,outcome,[9],inactive
C=C(C)CN(CC)c1c([N+](=O)[O-])cc(C(F)(F)F)cc1[N+](=O)[O-],AC50,[1],13.1 µM (active)
same,AC50,[2],14.1 µM (active)
same,AC50,[3],23.2 µM (active)
same,outcome,[5],inactive
same,AC50,[7],15.6 µM (active)
same,AC50,[9],12.8 µM (active)
CO/N=C(/C1=NOCCO1)c1ccccc1Oc1ncnc(Oc2ccccc2Cl)c1F,AC50,[1],0.889 µM (active)
same,AC50,[2],854 nM (active) and 756 nM (active)
same,AC50,[3],1.52 µM (active) and 801 nM (active)
same,AC50,DIO3 (gene 1735),15.9 µM (active)
same,outcome,[5],inactive
same,AC50,[7],1.47 µM (active) and 2.27 µM (active)
same,AC50,[9],401 nM (active) and 924 nM (active)
CCCN(CC)CC1COC2(CCC(C(C)(C)C)CC2)O1 (configuration not stated),AC50,[1],0.0662 µM (active)
same,AC50,[2],0.272 µM (active)
same,AC50,[3],0.266 µM (active)
same,AC50,[7],0.246 µM (active)
same,AC50,[9],0.119 µM (active)
CNC(=O)Oc1cccc2ccccc12,outcome,[1],inactive
same,AC50,[2],20.1 µM (active)
same,outcome,[2],inactive
same,AC50,[3],15 µM (active) and 5.05 µM (active)
same,outcome,[5],inactive
same,AC50,[7],15 µM (active)
same,outcome,[7],inactive
same,AC50,[9],8.41 µM (active) and 15 µM (active)
CC1(C)C(C(=O)OC(C#N)c2cccc(Oc3ccccc3)c2)C1(C)C (configuration not stated),outcome,[1],inactive
same,AC50,[2],10 µM (active)
same,AC50,[3],4.54 µM (active)
same,AC50,[7],1.98 µM (active)
same,AC50,[9],1.01 µM (active)
COP(=O)(OC)O/C(C)=C/C(=O)N(C)C,outcome,[1],inactive
same,outcome,[2],inactive
same,outcome,[3],inactive
same,outcome,[7],inactive
same,outcome,[9],inactive
N#CN=C1SCCN1Cc1ccc(Cl)nc1,outcome,[1],inactive
same,outcome,[2],inactive
same,outcome,[3],inactive
same,outcome,[5],inactive
same,outcome,[8],inactive
same,outcome,[9],inactive
CCOC(=O)C(C)OC(=O)c1cc(Oc2ccc(C(F)(F)F)cc2Cl)ccc1[N+](=O)[O-] (configuration not stated),outcome,[1],inactive
same,outcome,[2],inactive
same,outcome,[3],inactive
same,outcome,[5],inactive
same,outcome,[7],inactive
same,outcome,[8],inactive
same,outcome,[9],inactive
COC(=O)N(C(=O)N1CO[C@@]2(C(=O)OC)Cc3cc(Cl)ccc3C2=N1)c1ccc(OC(F)(F)F)cc1,outcome,[1],inactive
same,outcome,[2],inactive
same,AC50,[3],15 µM (active)
same,AC50,[7],2.98 µM (active)
same,outcome,[8],inactive
same,outcome,[9],inactive
CS(=O)(=O)c1ccc(C(=O)C2C(=O)CCCC2=O)c([N+](=O)[O-])c1,outcome,[1],inactive
same,outcome,[2],inactive
same,outcome,[3],inactive
same,AC50,DIO3 (gene 1735),46.3 µM (active)
same,outcome,[7],inactive
same,outcome,[9],inactive
Cc1c(COC(=O)[C@@H]2[C@H](/C=C(\Cl)C(F)(F)F)C2(C)C)cccc1-c1ccccc1,AC50,[1],2.29 µM (active) and 2.33 µM (active)
same,AC50,[2],665 nM (active) and 864 nM (active)
same,AC50,[3],440 nM (active) and 649 nM (active)
same,AC50,[7],14.6 µM (active) and 14.9 µM (active)
same,outcome,[8],inactive
same,AC50,[9],142 nM (active) and 269 nM (active)

# — PubChem BioAssay (EPA / NIEHS)
